# Calls of active or inactive are those of the source. Unless noted, how the calls were made is not given here.
# Experiments:
# [1] = test system: Wnt5a (protein binding on small-molecule microarray); assay: small molecules binding Wnt5a protein – biophysical, small-molecule microarray, 635/667 nm fluorescence, primary screen (AID 1142); conditions: 635 nm fluorescence, higher = more signal;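 further: fluorescence read at 667 nm with signal to noise per printed feature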
# [2] = ATP-based viability of Huh7 replicon cells – cell-based, CellTiter-Glo luminescence, basal, 48 h, cytotoxicity control for HCV replication inhibitor project, primary screen (AID 1143); conditions: higher = more signal, called active from +8 up or from −8 down;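 further: Huh7 hepatoma cells carrying a hepatitis C replication reporter with no stimulus; test concentration not given here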
# [3] = Pseudomonas biofilm growth suppression – PAO1 strain, BacTiter-Glo luminescence, LB-PBS, primary screen (AID 1144); conditions: P. aeruginosa PAO1 biofilm, 12 h, higher = more signal
# [4] = basal CRE-LacZ reporter activity in PC12 – cell-based, unstimulated, primary screen (AID 1145); conditions: no forskolin, luminescence, 4.5 h, higher = more signal, called active from +8 up or from −8 down
# [5] = forskolin-driven CRE-LacZ activity in PC12 – cell-based, CRE-LacZ reporter, forskolin-stimulated, primary screen (AID 1146); conditions: luminescence, 4.5 h, higher = more signal, called active from +8 up or from −8 down;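 further: PC12 cells with 6xCRE LacZ reporter stimulated by forskolin 10 µM; beta-galactosidase reporter signal reflecting CREB driven transcription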
# [6] = target: Streptavidin (Streptomyces avidinii) (UniProt P22629); assay: compounds binding control protein streptavidin – biophysical, small-molecule microarray, 635/667 nm fluorescence, artefact control for SMM compound annotation, primary screen (AID 1147); conditions: higher = more signal;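 further: signal reflects streptavidin binding to arrayed compounds as a control protein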
# [7] = probe aInhba binding on compound microarray – biochemical, small-molecule microarray, 635/667 nm fluorescence, primary screen (AID 1148); conditions: higher = more signal;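 further: score merges 667nm spot fluorescence with signal-to-noise for antibody binding to printed compounds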
# Torsin-1A (Homo sapiens) [8] = target: Torsin-1A (Homo sapiens) (UniProt O14656); assay: TOR1A wild-type binding on microarray – cell lysate, small-molecule microarray, lysate, 635/667 nm, primary screen (AID 1149); conditions: COS7 hTOR1A-WT lysate, 635 nm fluorescence, higher = more signal
# Torsin-1A (Homo sapiens) [9] = target: Torsin-1A (Homo sapiens) (UniProt O14656); assay: torsin A mutant lysate binding on microarrays – cell lysate, small-molecule microarray, COS7 lysate, 635/667 nm fluorescence, primary screen (AID 1150); conditions: COS7 hTOR1A mutant lysate, 635 nm fluorescence, higher = more signal;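 further: score pools 667 nm emission and signal to noise measuring lysate protein binding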
# [10] = test system: Sonic hedgehog protein (Shh); assay: Sonic hedgehog microarray binding compounds – biochemical, small-molecule microarray, 635/667 nm fluorescence, primary screen (AID 1151); conditions: 635 nm fluorescence, higher = more signal;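 further: Shh protein binding to compounds spotted on small-molecule microarray slides; score combines spot fluorescence intensity with signal-to-noise across triplicate slides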
# Chain of Torsin-1A (Homo sapiens) (O14656 whole entry, looked up): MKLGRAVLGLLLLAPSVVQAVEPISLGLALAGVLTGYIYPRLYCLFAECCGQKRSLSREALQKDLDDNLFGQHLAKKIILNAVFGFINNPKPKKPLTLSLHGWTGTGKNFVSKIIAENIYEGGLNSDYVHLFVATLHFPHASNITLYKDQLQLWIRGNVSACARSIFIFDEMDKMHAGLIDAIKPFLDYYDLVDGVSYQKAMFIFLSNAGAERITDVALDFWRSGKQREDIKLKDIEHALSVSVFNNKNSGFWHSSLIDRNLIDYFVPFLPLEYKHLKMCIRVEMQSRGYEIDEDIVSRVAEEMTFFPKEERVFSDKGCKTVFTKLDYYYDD
# Chain of Streptavidin (Streptomyces avidinii) (P22629 whole entry, looked up): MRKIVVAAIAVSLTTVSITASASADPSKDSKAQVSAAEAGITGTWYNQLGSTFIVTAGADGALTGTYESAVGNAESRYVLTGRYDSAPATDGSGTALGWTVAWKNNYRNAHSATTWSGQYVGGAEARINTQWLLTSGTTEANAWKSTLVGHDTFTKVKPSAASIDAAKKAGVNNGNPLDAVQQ
SMILES,composite z-score [1],z-score [2],z-score [3],z-score [4],z-score [5],composite z-score [6],composite z-score [7],composite z-score (Torsin-1A (Homo sapiens) [8]),composite z-score (Torsin-1A (Homo sapiens) [9]),composite z-score [10]
COC(=O)[C@]1(CCC(=O)OC(C)(C)C)N=C(c2ccc(OCCCO)cc2)O[C@@H]1c1ccccc1,-0.102,-4.76 (inactive),0.314 (inactive),2.39 (inactive),-0.0673 (inactive),-0.98,0.154,-0.927,-0.343,0.169
C=CC[C@]1(C(=O)N2CCOCC2)N=C(c2ccc(OCCCO)cc2)O[C@H]1c1ccccc1N=[N+]=[N-],0.268,-4.25 (inactive),-0.0153 (inactive),-0.193 (inactive),-1.78 (inactive),0.883,0.122,0.35,0.705,-0.269
COC(=O)[C@@]1(Cc2ccccc2)[C@H]2c3cc(C(=O)N4CCCC4)n(Cc4c(CO)[nH]cc(C)c4=O)c3C[C@H]2CN1C(=O)c1ccccc1,0.652,0.0519 (inactive),-0.0914 (inactive),0.0109 (inactive),0.473 (inactive),1.01,-0.101,0.4,0.491,-0.547
COC(=O)C(CC#Cc1ccc2c(c1)[C@]1(C(=O)N2)[C@H](c2ccc(O)cc2)N2[C@H](c3ccccc3)[C@H](c3ccccc3)OC(=O)[C@H]2[C@@H]1C(=O)N1CCN(c2ncccn2)CC1)C(=O)OC,0.131,-2.25 (inactive),-1.08 (inactive),-0.644 (inactive),-0.0048 (inactive),0.709,0.313,0.131,0.338,0.618
COCCOC(=O)N1C(=O)[C@@]2(c3ccccc31)[C@H](C(=O)N1CCCCCCC1)[C@H]1C(=O)O[C@H](c3ccccc3)[C@H](c3ccccc3)N1[C@@H]2c1ccc(OCCO)cc1,2.59,-2.7 (inactive),-0.276 (inactive),-1.29 (inactive),-0.791 (inactive),4.29,2.4,3.22,3.39,2.31
COc1cc2c(cc1O)C=[N+](Cc1cc3c(cc1Br)OCO3)CC2,-0.234,-2.14 (inactive),-0.304 (inactive),-0.671 (inactive),0.945 (inactive),-1.88,-0.154,-0.39,-0.945,-0.216
CC(C)C(=C=CC[C@H](O)c1ccc(CO)o1)CCO,-0.0164,0.243 (inactive),-0.0587 (inactive),1.87 (inactive),1.33 (inactive),0.0515,-0.0963,0.385,0.291,1.71
CCN(CC)c1ccc(N2CC=CC34O[C@@H]5/C=C\CCC(C)OC(=O)C5[C@H]3C(=O)N(CCCCCO)[C@@H]4C2=O)cc1 (stereo not given in full),-0.408,0.16 (inactive),1.24 (inactive),1.16 (inactive),-0.418 (inactive),-1.1,-0.016,-1.47,-1.59,-0.0874
CC[C@@H]1C=C(C(=O)O)[C@H](c2ccc(C)cc2)N1S(=O)(=O)c1ccc(C)cc1,-0.412,-0.52 (inactive),-0.498 (inactive),-0.527 (inactive),1.03 (inactive),0.583,0.0516,0.063,0.247,-0.103
O=C1C2C=CC(C(O)c3ccc(F)cc3)N(Nc3ccc([N+](=O)[O-])cc3)C2C(=O)N1c1ccccc1 (stereo not given),0.241,-0.0129 (inactive),-0.615 (inactive),-0.415 (inactive),0.15 (inactive),1.39,0.0487,-0.232,0.187,-0.241
[N-]=[N+]=NCc1ccccc1[C@@H]1OC(c2ccc(OCCCO)cc2)=N[C@]1(CCS(=O)(=O)c1ccccc1)C(=O)N1CCCCC1,0.571,-2.09 (inactive),0.406 (inactive),5.06 (inactive),0.243 (inactive),1.19,0.531,0.292,0.447,-0.0529
COC(=O)C[C@H]1O[C@@H](CCc2ccccc2)[C@@H](C)[C@@H]1[Si](C)(C)c1ccc(OC)cc1,0.0073,-1.76 (inactive),0.315 (inactive),-0.87 (inactive),-0.687 (inactive),-0.604,-0.0963,-0.247,-0.23,-0.243
[N-]=[N+]=Nc1ccccc1C[C@]1(C(=O)NCC(O)CO)N=C(c2ccc(OCCCO)cc2)O[C@H]1c1ccccc1 (stereo not given in full),-0.541,-3.23 (inactive),0.382 (inactive),1.19 (inactive),-1.55 (inactive),0.204,0.0134,-0.268,0.089,-1.61
COCCOC(=O)N1C(=O)[C@@]2(c3cc(C#CC4(O)CCCCCC4)ccc31)[C@H](c1ccccc1OCCO)N1[C@H](c3ccccc3)[C@H](c3ccccc3)OC(=O)[C@H]1[C@@H]2C(=O)N1CCc2cc(OC)c(OC)cc2C1,0.305,-3.17 (inactive),-0.665 (inactive),-1.29 (inactive),1.03 (inactive),0.738,-0.0496,0.0651,0.336,1.11
CCCC=C(CCC)[C@@H](NC(=O)OCC(C)C)c1ccccc1,1.33,-3.28 (inactive),0.173 (inactive),0.766 (inactive),1.43 (inactive),0.576,0.613,0.0387,-0.0475,0.661
O=C1O[C@@H](c2ccccc2)[C@@H](c2ccccc2)N2[C@@H](c3ccc(OCCO)cc3)[C@]3(C(=O)Nc4ccc(C#CC5=CCCCC5)cc43)[C@@H](C(=O)N3CCCCCCC3)[C@H]12,1.18,-2.05 (inactive),-0.334 (inactive),0.568 (inactive),0.509 (inactive),2.92,1.93,1.58,2.02,1.37
NCCCCCNC(=O)[C@H]1C[C@H]2C(=O)N[C@@H](Cc3ccccc3)C(=O)N2[C@H]1c1cccc(OCCO)c1,-0.0768,-0.535 (inactive),-0.2 (inactive),1.49 (inactive),-0.389 (inactive),0.951,0.205,0.5,0.71,0.102
CC(C)(C)OC(=O)CC[C@]1(C(N)=O)N=C(c2ccc(OCCCO)cc2)O[C@H]1c1ccccc1,0.836,-0.408 (inactive),0.304 (inactive),-0.585 (inactive),-0.121 (inactive),0.679,0.4,-0.037,0.941,-0.332
CC=CC(O)C1C=CC2C(=O)N(C)C(=O)C2N1N(c1ccccc1)c1ccccc1 (stereo not given),0.16,0.695 (inactive),0.305 (inactive),-0.326 (inactive),0.493 (inactive),0.29,0.0536,2.7,1.3,0.306
CC(C)CN1C(=O)[C@@]2(c3ccc([N+](=O)[O-])cc3)CC(=O)N(C3CCCCC3)[C@@H]2c2ccc(CO)cc21,-0.409,-0.159 (inactive),-0.927 (inactive),-0.502 (inactive),0.241 (inactive),-0.471,-0.237,-1.32,-1.67,-0.939
COCCCNC(=O)[C@@]1(Cc2ccccc2)N=C(c2ccc(OCCCO)cc2)O[C@H]1c1ccccc1CN=[N+]=[N-],0.419,-3.17 (inactive),1.55 (inactive),0.447 (inactive),-0.929 (inactive),0.716,0.389,0.544,0.37,-0.0164
C=C(/C(=C/C[C@H](OC(C)=O)c1ccc(OCCO)cc1)c1cc(C(=O)OC)ccc1OC)C(C)C,0.269,-2.4 (inactive),-0.357 (inactive),20.7 (active),-0.509 (inactive),1.17,0.0589,0.287,1.98,1.41
[N-]=[N+]=Nc1ccccc1[C@H]1OC(c2ccc(OCCCO)cc2)=N[C@@]1(Cc1ccccc1)C(=O)N1CCOCC1,0.267,-4.05 (inactive),-0.622 (inactive),-0.0341 (inactive),-1.62 (inactive),2.01,0.554,0.124,0.212,0.672
NC(=O)N1C(=O)C2C(C1=O)C1C=C(CCCO)C2C(C2CC2)N1Cc1cc2c(cc1Br)OCO2 (stereo not given),-0.219,-0.387 (inactive),1.44 (inactive),4.37 (inactive),0.0317 (inactive),0.129,-0.157,0.0457,0.28,0.195
CCOC(=O)C[C@H]1[C@H](OC(=O)c2cc3ccccc3oc2=O)[C@@H](NC(=O)CC(C)C)c2cc(OCCCO)ccc2N1C(=O)c1ccccc1,0.175,-3.29 (inactive),1.25 (inactive),10.4 (active),-1.37 (inactive),0.131,-0.0986,0.272,0.205,0.595
CC(=O)Nc1cc(Br)ccc1C(=O)NCc1ccccc1,-0.0375,-0.798 (inactive),0.0338 (inactive),-0.348 (inactive),-1.14 (inactive),0.725,-0.0963,-0.0164,-0.0323,-0.24
CN(C)CCCCCCNC(=O)[C@@H]1C[C@@H]2C(=O)N3CCC[C@H]3C(=O)N2[C@@H]1c1ccc(O)cc1,0.21,-0.892 (inactive),-0.999 (inactive),0.561 (inactive),-0.439 (inactive),-0.331,0.138,1.4,1.46,2.17
COC(=O)c1c(CC[C@@H](CO)NC(=O)N[C@@H](Cc2ccccc2)Cn2cc(-c3ccccn3)nn2)oc(C(=O)N2CCOCC2)c1C(=O)OC,-0.216,-0.625 (inactive),-0.301 (inactive),0.498 (inactive),-0.248 (inactive),-0.0372,0.0184,-0.481,0.182,1.72
O=C1C2C=CC(C(O)COCc3ccccc3)N(Nc3ccc([N+](=O)[O-])cc3)C2C(=O)N1c1ccccc1 (stereo not given),0.43,-3 (inactive),-1.83 (inactive),-0.275 (inactive),0.788 (inactive),0.464,0.0743,0.272,0.165,0.57

# From PubChem BioAssay
